From PubChem BioAssay (NCATS)
“And” between values parts separate entries of the source, which are not always exact repeats. Equal entries are not always repeated. Records with an inconclusive call do not appear. For some of these results: Potency and affinity values are given separately. The source made the active and inactive calls. Where a SMILES comes first, the peptide text is derived from it. Bridges are numbered along the chain shown (N, C = ends). [ ]: non-standard residue; d: D form. The star is where a group is joined. Dab(CH2SO3H) = N[C@@H](CCNCS(=O)(=O)O)C(=O)O; X1 = CC[C@@H](C)CCCCC(=O)*; Dab = NCC[C@H](N)C(=O)O

Columns and labels:
[1] = Ebola virus entry assay, blue channel fluorescence
[2] = Ebola virus entry assay, green fluorescence channel
[3] = Ebola virus entry assay, ratio channel readout
[4] = Ebola virus entry cell assay, ratio channel
[5] = qHTS Assay for Identifying Gametocytocidal Compounds (AID 743244; active = well fitted curve in the direction sought with a large enough effect;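 note: % is set by controls: 0 for no effect and ±100 for the full control effect; actives lower the fluorescent signal which means gametocytes are killed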); conditions: P. falciparum 3D7 stage III-V gametocytes, alamarBlue, 72 h; max response: stronger effect = lower value
How it was run: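 Stage III–V gametocytes of P. falciparum 3D7 were seeded at 20,000 cells/well onto pre-dispensed compounds. After 72 h, 37 °C, 5% CO2, alamarBlue was added for another 24 h.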

[6] = qHTS profiling of the MIPE4 collection as inhibitors of Plasmodium falciparum (3D7) proliferation (AID 743344; call rule not given here;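 note: scaled between DMSO vehicle wells and 0.29 µM artemisinin as full inhibition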); conditions: P. falciparum 3D7 in erythrocytes, SYBR Green DNA fluorescence, 72 h; at 28.5 µM (top of the series) unless noted
How it was run: (§1)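 Erythrocytes infected with P. falciparum (0.3% parasitemia, 2.5% hematocrit) incubated with compounds 72 h at 37 C, 5% CO2. Lysis with saponin/Triton buffer containing SYBR Green I, overnight at room temperature in the dark; DNA fluorescence (485/535 nm) normalised to 0.29 uM artemisinin and DMSO.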

[7] = qHTS profiling of the MIPE4 collection as inhibitors of Plasmodium falciparum (DD2) proliferation (AID 743345; call rule not given here); conditions: P. falciparum Dd2 in erythrocytes, SYBR Green DNA, 72 h; at 28.5 µM (top of the series) unless noted
How it was run: as §1

[8] = qHTS profiling of the MIPE4 collection as inhibitors of Plasmodium falciparum (HB3) proliferation (AID 743347; call rule not given here;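 note: plate controls were DMSO vehicle wells for no effect and artemisinin wells for full effect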); conditions: P. falciparum HB3 in erythrocytes, SYBR Green DNA, 72 h; at 28.5 µM (top of the series) unless noted
How it was run: as §1

[9] = Ebola virus entry assay, blue channel fluorescence; remark: listed apart in the source
[10] = Ebola virus entry assay, reporter ratio channel; AC50: Channel type: primary unless noted; outcome: Channel type: primary unless noted
[11] = Ebola virus entry assay, blue channel (ratio component)
[12] = Ebola virus entry reporter assay, green channel fluorescence
[13] = Ebola virus entry assay, blue channel fluorescence; remark: listed apart in the source
[14] = Ebola virus entry assay, ratio channel
[15] = Ebola virus entry assay, green channel fluorescence

C=CC[C@@H]1C=C(C)C[C@H](C)C[C@H](OC)[C@H]2O[C@@](O)(C(=O)C(=O)N3CCCC[C@H]3C(=O)O[C@H](C(C)=C[C@@H]3CC[C@H](O)[C@H](OC)C3)[C@@H](C)[C@@H](O)CC1=O)[C@@H](C)C[C@@H]2OC
inactive: outcome [1] | outcome [2] | outcome [3] | outcome [4]

C[C@]12CC[C@@H]3c4ccc(OC(=O)N(CCCl)CCCl)cc4CC[C@H]3[C@@H]1CC[C@@H]2OP(=O)(O)O
97.1%: parasite growth remaining, % of DMSO control (lower = more inhibition) [7]
86.9%: parasite growth, % of DMSO control [6]
inactive: max response [5] 0.678% and -5.22% | outcome [1] | outcome [2] | outcome [3] | outcome [9] | outcome [4]
47.6%: growth, % of control [8]

C=C1C(=C/C=C2\CCC[C@]3(C)[C@@H]([C@H](C)CCCC(C)(C)O)CC[C@@H]23)C[C@@H](O)C[C@@H]1O
inactive: outcome [1] | outcome [2] | outcome [3] | outcome [9] | outcome [4]

CN(C)CCOc1ccc(/C(=C(/CCCl)c2ccccc2)c2ccccc2)cc1
inactive: outcome [2] | outcome [3] | outcome [10] inactive [Channel type: confirmation] | outcome [11]
active: AC50 [1] 4.47 µM | AC50 [4] 3.55 µM

Nc1ccn([C@@H]2O[C@H](CO)[C@@H](O)C2O)c(=O)n1 (stereo not given in full)
inactive: outcome [1] | outcome [2] | outcome [3] | outcome [9] | outcome [4]

CNCCC=C1c2ccccc2CCc2ccccc21
inactive: outcome [2]
active: AC50 [1] 8.91 µM | AC50 [3] 7.95 µM | AC50 [4] 7.94 µM

CC[C@H]1OC(=O)[C@H](C)[C@@H](O[C@H]2C[C@@](C)(OC)[C@@H](O)[C@H](C)O2)C(C)[C@@H](O[C@@H]2O[C@H](C)C[C@H](N(C)C)[C@@H]2O)[C@](C)(OC)C[C@@H](C)C(=O)[C@H](C)[C@@H](O)[C@]1(C)O (stereo not given in full)
active: AC50 [1] 7.94 µM | AC50 [3] 7.95 µM | AC50 [4] 7.94 µM
inactive: outcome [2] | outcome [10] inactive [Channel type: confirmation] | outcome [11]

CO[C@H]1C=CO[C@@]2(C)Oc3c(C)c(O)c4c(O)c(c(/C=N/N5CCN(C6CCCC6)CC5)c(O)c4c3C2=O)NC(=O)/C(C)=C\C=C[C@H](C)[C@H](O)[C@@H](C)[C@@H](O)[C@@H](C)[C@H](OC(C)=O)[C@@H]1C
inactive: outcome [1] | outcome [2] | outcome [3] | outcome [12] | outcome [4]

CN1CCN(CCC=C2c3ccccc3Sc3ccc(S(=O)(=O)N(C)C)cc32)CC1
inactive: outcome [2] | outcome [10] inactive [Channel type: confirmation]
active: AC50 [1] 4.47 µM | AC50 [3] 4.47 µM | AC50 [4] 4.47 µM

CC(C)[C@H]1C(=O)N2CCC[C@H]2[C@]2(O)O[C@](NC(=O)[C@@H]3C[C@@H]4c5cccc6[nH]cc(c56)C[C@H]4N(C)C3)(C(C)C)C(=O)N12
inactive: outcome [1] | outcome [2] | outcome [3] | outcome [12] | outcome [4]

CCOC(=O)CCC(=O)O[C@H]1[C@H](O[C@@H]2[C@@H](C)[C@H](O[C@H]3C[C@@](C)(OC)[C@@H](O)[C@H](C)O3)[C@@H](C)C(=O)O[C@H](CC)[C@@](C)(O)[C@H](O)[C@@H](C)C(=O)[C@H](C)C[C@@]2(C)O)O[C@H](C)C[C@@H]1N(C)C
inactive: outcome [1] | outcome [2] | outcome [3] | outcome [12] | outcome [4]

CN[C@@H]1CCc2[nH]c3ccc(C(N)=O)cc3c2C1
inactive: outcome [1] | outcome [2] | outcome [3] | outcome [9] | outcome [4]

COc1cc(NS(C)(=O)=O)ccc1Nc1c2ccccc2nc2ccccc12
inactive: outcome [1] | outcome [2] | outcome [3] | outcome [12] | outcome [4]

CN=C1CN(O)C(c2ccccc2)=c2cc(Cl)ccc2=N1
inactive: max response [5] 7.17% | outcome [1] | outcome [2] | outcome [3] | outcome [12]
active: AC50 [4] 12.6 µM

CC[C@@H](C)CCCCC(=O)N[C@@H](CCNCS(=O)(=O)O)C(=O)N[C@H](C(=O)N[C@@H](CCNCS(=O)(=O)O)C(=O)N[C@H]1CCNC(=O)[C@H]([C@@H](C)O)NC(=O)[C@H](CCNCS(=O)(=O)O)NC(=O)[C@H](CCNCS(=O)(=O)O)NC(=O)[C@H](CC(C)C)NC(=O)[C@@H](CC(C)C)NC(=O)[C@H](CCNCS(=O)(=O)O)NC1=O)[C@@H](C)O (X1-[Dab(CH2SO3H)]T[Dab(CH2SO3H)][Dab][Dab(CH2SO3H)][dL]L[Dab(CH2SO3H)][Dab(CH2SO3H)]T; lactam 4-C)
inactive: outcome [1] | outcome [2] | outcome [3] | outcome [4]

O=C1Nc2ccc(Cl)cc2C(c2ccccc2)=NC1O (stereo not given)
inactive: max response [5] 6.98% and -4.42% | outcome [1] | outcome [2] | outcome [3] | outcome [9] | outcome [4]

CC[C@H](C)C(=O)O[C@H]1C[C@H](O)C=C2C=C[C@H](C)[C@H](CC[C@@H](O)C[C@@H](O)CC(=O)O)[C@H]21
inactive: outcome [1] | outcome [2] | outcome [3] | outcome [9] | outcome [4]

Nc1ccn(C[C@@H](CO)OCP(=O)(O)O)c(=O)n1
inactive: outcome [1] | outcome [2] | outcome [3] | outcome [9] | outcome [4]
81.6% [at 9.64 µM]: growth, % of control [8]
94% [at 9.64 µM]: parasite growth, % of DMSO control [6]
103% [at 9.64 µM]: parasite growth remaining, % of DMSO control (lower = more inhibition) [7]

CO[C@@]1(NC(=O)Cc2cccs2)C(=O)N2C(C(=O)O)=C(COC(N)=O)CS[C@@H]21
inactive: outcome [2] | outcome [3] | outcome [13] | outcome [14] | outcome [15] | outcome [9] | outcome [10] | outcome [11] | outcome [12] | outcome [4]

CC(C=CC1=C(C)CCCC1(C)C)=CC=CC(C)=CC(=O)O
inactive: outcome [1] | outcome [3] | outcome [9] | outcome [12] | outcome [4]

CCN(CC)CC#CCOC(=O)C(O)(c1ccccc1)C1CCCCC1 (stereo not given)
inactive: outcome [1] | outcome [2] | outcome [3] | outcome [4]

O=c1[nH]c(=O)n([C@H]2C[C@H](O)[C@@H](CO)O2)cc1F
inactive: outcome [2] | outcome [13] | outcome [14] | outcome [15] | outcome [9] | outcome [10] | outcome [11] | outcome [4]

CC(=O)S[C@@H]1CC2=CC(=O)CC[C@]2(C)[C@H]2CC[C@@]3(C)[C@@H](CC[C@@]34CCC(=O)O4)[C@H]12
inactive: outcome [1] | outcome [3] | outcome [9] | outcome [4]

COc1cc([C@@H]2c3cc4c(cc3[C@@H](O[C@@H]3O[C@@H]5CO[C@@H](c6cccs6)O[C@@H]5[C@H](O)[C@@H]3O)[C@H]3COC(=O)[C@H]23)OCO4)cc(OC)c1O
inactive: outcome [1] | outcome [2] | outcome [3] | outcome [4]

N[C@@H](Cc1cc(I)c(Oc2ccc(O)c(I)c2)c(I)c1)C(=O)O
inactive: outcome [1] | outcome [3] | outcome [9] | outcome [12] | outcome [4]

CCC1=C(C)CN(C(=O)NCCc2ccc(S(=O)(=O)NC(=O)NC3CCC(C)CC3)cc2)C1=O (stereo not given)
inactive: outcome [2] | outcome [3] | outcome [15] | outcome [9] | outcome [10] | outcome [11] | outcome [12] | outcome [4]

CCOc1cc(CC(=O)N[C@@H](CC(C)C)c2ccccc2N2CCCCC2)ccc1C(=O)O
inactive: outcome [2] | outcome [3] | outcome [9] | outcome [12] | outcome [4]

OCCN1CCN(CC/C=C2/c3ccccc3Sc3ccc(C(F)(F)F)cc32)CC1
active: AC50 [13] 3.55 µM

Nc1ccn([C@@H]2CS[C@H](CO)O2)c(=O)n1
inactive: outcome [2] | outcome [3] | outcome [9] | outcome [4]

CN1CCN2c3ncccc3Cc3ccccc3C2C1 (stereo not given)
inactive: outcome [1] | outcome [2] | outcome [3] | outcome [4]
